Out of some 320,000 compounds screened, about 560 (0.17%) were called active. The entries come from a sample that favours actives as a whole. Values without a mark were called inactive.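 The calls were made as follows: active = inhibition above the campaign's mean inhibition across all tested compounds plus 3 SD (cut at about 9.5% in these data); inactive = the rest.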

Sequence of Serine/threonine-protein phosphatase 5 (Homo sapiens) (P53041 whole entry, looked up): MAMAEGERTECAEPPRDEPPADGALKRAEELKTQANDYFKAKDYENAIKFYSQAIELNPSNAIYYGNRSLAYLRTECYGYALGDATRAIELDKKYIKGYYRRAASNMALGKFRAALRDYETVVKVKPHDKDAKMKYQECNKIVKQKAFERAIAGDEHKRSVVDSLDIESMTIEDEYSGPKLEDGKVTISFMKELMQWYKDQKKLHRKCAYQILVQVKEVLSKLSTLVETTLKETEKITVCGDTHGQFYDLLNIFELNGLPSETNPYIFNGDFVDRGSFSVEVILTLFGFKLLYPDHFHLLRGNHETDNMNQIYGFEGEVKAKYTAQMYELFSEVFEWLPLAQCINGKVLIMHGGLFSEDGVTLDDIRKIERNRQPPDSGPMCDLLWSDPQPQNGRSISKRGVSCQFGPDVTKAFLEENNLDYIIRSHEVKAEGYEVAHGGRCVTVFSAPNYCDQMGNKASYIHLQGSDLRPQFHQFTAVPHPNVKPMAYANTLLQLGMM

The experiment has as its target Serine/threonine-protein phosphatase 5 (Homo sapiens) (UniProt P53041). The experiment is described as follows: PP5 phosphatase inhibitors, primary screen, biochemical, fluorescence (AID 1987).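 Also: 0% = DMSO only and 100% = 100 µM cantharidin control.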 The following applies: purified PP5c, OMFP substrate fluorescence; at 6.7 µM; active compounds read high.
Usually inhibition stands for the change of the read-out against control, counted positive when it falls. Consider `CCOC(=O)c1cnc(COc2ccccc2Cl)[nH]c1=O`, for which the inhibition was -1.14%.
As to `O=C1[C@H]2[C@@H](c3ccc(F)cc3)N3C(=O)N(c4ccc(C(F)(F)F)cc4)C(=O)[C@@]3(Cc3ccccc3)[C@H]2C(=O)N1C1CCCCC1`, the inhibition is 5.23%.
For `Cc1ccc(Cl)cc1NC(=O)CN1CCN(S(=O)(=O)N2CCOCC2)CC1`, the inhibition was 0.83%.
On to `CC1(c2cccc([N+](=O)[O-])c2)CC(C)(C)N(C(=O)c2ccccc2)c2ccccc21` (stereo not given), for which the inhibition was 3.32%.
As for `CN(c1ccc(OCC(=O)O)cc1)S(=O)(=O)c1ccc2ccccc2c1`, the inhibition was 1%.
For `CC(C(=O)c1ccc(-c2ccccc2)cc1)[n+]1cccc(Br)c1` (stereo not given), the inhibition was 0.21%.
Regarding `CCN(CC(=O)NC1CCS(=O)(=O)C1)c1nc(-c2cccnc2)nc2ccccc12` (stereo not given), the inhibition is -1.12%.
Regarding `Cc1cccc(N(C)C(=O)CN2C(=O)COc3ccc(S(=O)(=O)N4CCCCCC4)cc32)c1`, the inhibition is 5.32%.
For the compound `CN(CC(=O)Nc1ccccc1Cl)C(=O)COc1cccc2c1OC(C)(C)C2`, the inhibition is 1.31%.
`CC(C)Oc1ccc(C(CC(=O)N2CCOCC2)C(C)C)cc1` (stereo not given): the inhibition is 0.66%.
`COC(=O)C1(C)CC1(c1ccccc1)c1ccccc1` (stereo not given): the inhibition is 3.86%.
For the compound `CCN1CCN(CCNC(=O)c2ccc(/C=C3/Sc4ccccc4N(Cc4cccc(C)c4)C3=O)cc2)CC1`, the inhibition was 10.1% (active).
For the compound `CC(NC(=O)c1cc2cc(Cl)ccc2oc1=N)c1ccccc1` (stereo not given), the inhibition is 2.37%.
On to `N#Cc1ccc(CN2CCN(CC(=O)Nc3ccccc3C(=O)NC3CC3)CC2)cc1`, for which the inhibition was -0.41%.
For `O=C1[C@H]2[C@@H](c3ccc(Cl)cc3)N3C(=O)N(c4cccc(F)c4)C(=O)[C@@]3(Cc3ccccc3)[C@H]2C(=O)N1C1CCCCC1` the value was 2.69%.
Regarding `CCOC(=O)C1=C(CC)OC(N)=C(C#N)C1c1ccc(F)cc1F` (stereo not given), the inhibition was -1.28%.
As to `COc1cccc(NC(=S)C(C#N)=C2N(C)c3ccccc3N2C)c1`, the inhibition was 3.32%.
For the compound `COc1ccccc1NC(=O)COC(=O)COc1ccccc1F`, the inhibition was 2.17%.
On to `C=CCc1ccccc1OCC(O)CN1CCN(CCO)CC1` (stereo not given), for which the inhibition is 0.89%.
On to `CCC(C)Sc1nc(C)nc2c1c(=O)n(C)c(=O)n2C` (stereo not given), for which the inhibition is 2.18%.
For `O=S1(=O)N=C(N(CCO)/N=C/c2ccccc2F)c2ccccc21`, the inhibition was -2.75%.
In the case of `CCC(=C/c1sc2ccc3ccccc3c2[n+]1C)/C=C1\Sc2ccc3ccccc3c2N1C`, the inhibition was 13% (active).
`O=C(NCc1cccc(Cl)c1)C1=CC=CN2CCS(=O)(=O)N=C12`: the inhibition is 0.61%.
Consider `Nc1nc(SCC(=O)NN(c2ccccc2)c2ccccc2)n[nH]1`, for which the inhibition was -0.37%.
Regarding `CC1(C)O[C@@H]2[C@H](O1)[C@@H](COS(=O)(=O)O)O[C@H]2n1cnc2c(=O)[nH]cnc21`, the inhibition is 0.9%.
As for `O=Cc1cn(-c2ccccc2)nc1-c1ccccn1`, the inhibition is 0.89%.
Regarding `CC(C)(C)C(=O)NNC(=O)c1ccc(Oc2cc(Cl)cc(Cl)c2)o1`, the inhibition was -2.8%.
Turning to `C/C(N)=C(/C#N)C(=O)COC(=O)c1cc(-c2ccc(C)cc2)nc2ccccc12`, the inhibition was 3.74%.
As for `O=C(O)c1ccc(-n2cccc2)cc1O`, the inhibition was 1.23%.
Next, `Cn1c(N)c(C(=O)COC(=O)COc2ccc(Cl)cc2)c(=O)n(C)c1=O`: 1%.
Regarding `O=C(CCn1nnnc1CN1CCOCC1)N1CCC(c2ccccc2Cl)C1` (stereo not given), the inhibition is 0.07%.
For `Cc1ccc(N2CC(C(=O)N3CCC4(CC3)CC(=O)c3ccccc3O4)CC2=O)cc1C` (stereo not given), the inhibition was -1.86%.
For `CNC(=S)NNC(=O)c1oc2nc(-c3ccccc3)cc(-c3ccco3)c2c1N` the value was 15% (active); for `Nc1nnc(SCC(=O)OCc2ccc(Cl)c(Cl)c2)s1`, 1.15%; for `COc1cccc(OCc2nnc3n2N=C(c2ccccc2)C(CC(=O)O)S3)c1` (stereo not given), -0.47%.
With `Cc1cccc(CCNC(=O)Cn2ncc3c([nH]c4ccc(C)cc43)c2=O)c1`, the inhibition was -2.46%.
For `O=C(Cc1ccccc1Cl)N1CCOCC1`, the inhibition is -1.76%.
`CCCCn1c(N)c(N(CCC(C)C)C(=O)COC(=O)c2cccnc2OCC)c(=O)[nH]c1=O`: the inhibition is 0.18%.
As to `COCCN1C=C2C(=O)C(C)(OC(=O)C3CCCC3)C(=O)C=C2C=C1c1ccsc1` (stereo not given), the inhibition was 11.1% (active).
For `COc1ccc(S(=O)(=O)N2CCOCC2)cc1NC(=O)CC1CC2CCC1C2` (stereo not given) the value was -2.65%.
For `COc1cc(OC)cc(-c2cc3nc(C4CCN(C(=O)OC(C)(C)C)CC4)cc(=O)n3[nH]2)c1`, the inhibition is -0.26%.
As for `CC(C)OC(=O)c1cc(NC(=O)C2C3CCC(O3)C2C(=O)O)cc(C(=O)OC(C)C)c1` (stereo not given), the inhibition was 55.6% (active).
Next, `Cn1ccnc1SCC(=O)Nc1ccc2c(c1)OCCO2`: 2.87%; `N#C/C=C\Oc1ccc(Cl)cc1N`: -0.64%.
Next, `O=[N+]([O-])c1cccc2ncccc12`: 10.4% (active); `Cc1cc(Cl)ccc1OCCCC(=O)NCc1ccccn1`: 1.77%.
For `C[C@H]1[C@H]2c3nc4ccccc4n3C[C@H]1ON2C1CCCCC1` the value was -1.65%.
Consider `CCn1c(C)nc2c1C(=O)c1ccccc1C2=O`, for which the inhibition was -1.27%.
Take `COc1ccc(CCNC(=S)NC(=O)/C=C/c2ccc(C)cc2)cc1OC`: the inhibition was 1.62%.
As to `CCOC(=O)c1c(NC(=O)C2CCN(S(=O)(=O)c3ccc(Cl)cc3)CC2)sc2c1CCCC2`, the inhibition was 0.34%.
For `CCNC(=O)c1sccc1-n1cccc1` the value was 0.46%.
Take `CCn1ccnc1CNC(=O)CC1C(=O)NCCN1CCCc1ccccc1` (stereo not given): the inhibition was 0.82%.
On to `O=C(O)c1cccc2c1C(=O)N(C1CCCCC1)C2`, for which the inhibition was 1.97%.
With `CN(C(=O)CN1C(=O)/C(=C/c2ccc(Cl)cc2)SC1=S)C1CCS(=O)(=O)C1` (stereo not given), the inhibition is 2.22%.
Take `O=C(NN1C(=O)C2C3C=CC(O3)C2C1=O)c1ccncc1` (stereo not given): the inhibition is -0.72%.
For `CCc1c(O)nc(SCC(=O)Nc2ccccc2)n(C(C)CC)c1=O` (stereo not given), the inhibition was 4.45%.
Next, `CC(C)OC(=O)c1c(NC(=O)c2ccco2)sc2c1CCCC2`: 1.48%; `COC(=O)c1cc(NC(=O)C2C3C=CC(C3)C2C(=O)O)cc(C(=O)OC)c1` (stereo not given): 1.39%; `CN(C(=O)Nc1ccc(Cl)cc1)n1cnc2ccccc2c1=O`: -2.44%.
For the compound `Cc1ccc(Nc2nc(N)nc(CSc3nnc(C)s3)n2)cc1`, the inhibition is 3.84%.

Source of the values: PubChem BioAssay AID1987 (The Scripps Research Institute Molecular Screening Center, 2009).
